# Reference: PubChem BioAssay
# Assays:
# [1] = biological target: Tumor necrosis factor receptor superfamily member 10B (Homo sapiens) (UniProt O14763); assay: viability loss of caspase-8 NB7 cells with TRAIL – with/without TRAIL, luminescence panel, confirmation (AID 651596); details: NB7 neuroblastoma + caspase-8, TRAIL sensitization, NB7 Caspase-8, with TRAIL, mean of runs, at 10 µM, stronger effect = higher value
# [2] = as above; details: NB7 neuroblastoma + caspase-8, without TRAIL, NB7 Caspase-8, without TRAIL, mean of runs, at 10 µM
# Chain of Tumor necrosis factor receptor superfamily member 10B (Homo sapiens) (O14763 whole entry, looked up): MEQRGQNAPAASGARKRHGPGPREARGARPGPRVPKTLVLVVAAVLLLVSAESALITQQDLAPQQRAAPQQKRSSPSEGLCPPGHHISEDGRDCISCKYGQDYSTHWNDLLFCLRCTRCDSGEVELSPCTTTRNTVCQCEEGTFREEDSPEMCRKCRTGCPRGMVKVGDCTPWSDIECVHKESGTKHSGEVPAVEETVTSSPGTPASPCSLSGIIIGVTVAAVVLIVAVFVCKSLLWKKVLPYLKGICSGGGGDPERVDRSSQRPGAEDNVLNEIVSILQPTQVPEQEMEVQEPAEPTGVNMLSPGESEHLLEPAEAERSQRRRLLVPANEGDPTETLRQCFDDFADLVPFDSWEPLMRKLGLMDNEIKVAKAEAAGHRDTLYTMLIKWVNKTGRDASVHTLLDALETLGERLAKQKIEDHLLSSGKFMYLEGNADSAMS
Structure (SMILES),activity [1],activity [2]
O=C(Oc1c(CN2CCOCC2)cc(Cl)c2cccnc12)c1ccccc1Br,53.5%,52.8%
COc1ccc(N2Cc3ccccc3C2=O)cc1,67%,62.5%
CCOC(=O)c1nnn2c1nc(Nc1cccc(C(F)(F)F)c1)c1ccccc12,8.35%,52.4%
O=C(COc1cc(F)ccc1[N+](=O)[O-])Nc1cc(S(=O)(=O)N2CCCC2)ccc1Cl,26.4%,2.77%
COc1ccc2nc(-c3cccc(N)c3)[nH]c2c1,55.8%,41.4%
CN(C)CCCN(C(=O)c1ccc(S(=O)(=O)N(C)C2CCCCC2)cc1)c1nc2ccc(Br)cc2s1,46.2%,45%
Cc1ccnc(NC(=O)CCC2CCCCC2)c1,60.2%,46.5%
CN(C)C=Nc1ccc2nc3c(cc2c1)[nH]c1ccccc13,76.7%,76.3%
Cc1ccc(OCCSCc2nnc(NC(=O)Nc3cccc(Cl)c3)s2)cc1,36.6%,43.7%
Cc1ccc(-c2nc(NC(=O)c3nn(C)cc3[N+](=O)[O-])sc2C)cc1,97.6%,99.3%
C=C1CCc2c([nH]c3ccc(OCC(C)C)cc23)C1=O,91.8%,99.2%
CCC(=O)Nc1ccc(NC(=O)c2ccco2)cc1,35.1%,41.4%
Cc1ccc(N=Cc2c(C)[nH]n(-c3nc4ccccc4[nH]3)c2=O)cc1,88.6%,88.8%
COc1ccc(NC(=O)N2CCc3ccccc32)cc1,64.4%,64%
O=C(Nc1ccccc1)c1nc[nH]c1C(=O)Nc1ccccc1F,62%,62.5%
COCCn1c(C)cc(C(=O)COC(=O)c2n[nH]c3ccccc23)c1C,88.7%,86.9%
CC1=C(C(=O)N(C)C)CC(CC(=O)NCCN2CCOCC2)C(=O)N1CCCN1CCCC1=O (stereo unspecified),-0.625%,-4.97%
Oc1ccccc1-c1cc(-c2ccccc2)no1,46.3%,37.7%
O=C(NCCc1ccccc1)C(c1cccs1)N(C(=O)CCl)c1ccc(Cl)cc1 (stereo unspecified),99.5%,99.5%
COc1ccccc1NC(CC(=O)c1ccccc1)C(=O)OCC(=O)c1ccc(Br)cc1 (stereo unspecified),65.4%,57.2%
Cc1ccc(-c2nn(-c3ccccc3)cc2NC(=O)CCl)cc1,94%,95%
Cc1cccc(NC(=O)c2nc[nH]c2C(=O)N[C@@H](CCCCNC(=O)OC(C)(C)C)C(=O)OC(C)(C)C)c1,80.3%,77%

Structure (SMILES),activity [1],activity [2]
COc1cc2c3nnc(-c4ccc(F)cc4)c-3cn(Cc3ccccc3)c2cc1OC,40.5%,57.5%
CCCC(=O)OCCNc1cc(Sc2nccn2C)c2nonc2c1[N+](=O)[O-],35.8%,97.2%
Nc1nc(=S)c2ncn([C@@H]3O[C@H](CO)[C@@H](O)[C@H]3O)c2[nH]1,70.6%,73.5%
O=C(CCl)N(Cc1ccccc1)c1ccccc1,99%,98.9%
O=c1cc(-c2c(F)c(F)c(F)c(F)c2F)oc2ccccc12,98.1%,92.1%
CC(C)(C)c1ccc(O)c(/C=N\O)c1,60.4%,72.9%
O=C(C[C@H]1C[C@H](C(=O)N2CCCCC2)[C@@]2(CCc3ccccc3)c3[nH]c4ccc(Cl)cc4c3CCN2C1=O)NCCC1=CCCCC1,46.3%,86.7%
COc1ccc2nc(Nc3ccccc3OC)sc2c1,68.3%,59.2%
COc1ccc(NC(=O)c2cc([N+](=O)[O-])ccc2O)cc1,89.8%,88.2%
COc1cc(OC)cc(C(=O)Nc2ccc3c(c2)OCCO3)c1,47.1%,43.8%
O=C(c1ccc(CSc2nc3ccncc3[nH]2)cc1)N1CCCCCC1,85.7%,82.1%
C#Cc1ccc(NC(=O)C2(C)CCN2C(=O)CC(c2ccccc2)c2ccccc2)cc1 (stereo unspecified),94.4%,89%
CCCOc1ccc(-c2cn3ccccc3n2)cc1[N+](=O)[O-],57%,52.1%
O=C(Nc1nnc(SCC(=O)N2CCOCC2)s1)c1ccccc1Cl,72.6%,78.2%
O=C(N/N=C/c1ccc[nH]1)c1ccc(COc2cccc3cccnc23)cc1,71.5%,90.3%
C(=N\Nc1nc2ccccc2[nH]1)/c1ccc2ncccc2c1,81%,85.6%
O=C(Nc1ccc2[nH]ccc2c1)c1ccccc1,81.1%,75.3%
O=C(Nc1nc(-c2nc3ccccc3s2)cs1)C1CC1,59%,69.9%
CCCCCCc1cc2cc(C(=O)Nc3ccc(OC)cc3)c(=O)oc2cc1O,36%,32.5%
Oc1cccc(-c2nnc(-c3cccc(O)c3)nn2)c1,89%,84.2%
Cc1cccc(/C=C/c2nc3ccccc3c(=O)[nH]2)c1,61.5%,65%
CC(=O)n1cc(N(C(=O)CCl)c2ccccc2)c2ccccc21,99.6%,99.8%

Structure (SMILES),activity [1],activity [2]
CC(=O)c1sc(NC(=O)c2cc(=O)c3ccccc3o2)nc1C,51.1%,50.8%
Cc1cccc(NC(=S)NC(=O)c2oc3ccccc3c2C)n1,70%,60.1%
Cc1cc(C)cc(NS(=O)(=O)c2ccc3[nH]cc(C(=O)NCc4ccco4)c(=O)c3c2)c1,80%,85.3%
CC(C)(C)c1ccc(-c2noc(CCC(=O)Nc3cccnc3)n2)cc1,48.3%,50.9%
NC(=O)c1ccsc1NC(=O)c1coc2ccccc2c1=O,36.1%,33.8%
CC(C)(C)OC(=O)NCCCC[C@H](NC(=O)c1[nH]cnc1C(=O)Nc1ccccc1)C(=O)OC(C)(C)C,74.2%,58.6%
COc1ccccc1NC(=O)Nc1ccc2c(c1)nc(C)n2C,77%,73.8%
Cc1cc(-c2ccc(F)cc2)n2ncc(-c3ccccc3)c2n1,76.6%,84.3%
Cc1nc2cc(-c3ccccc3)nn2c(N)c1-c1ccccc1,59%,44.4%
Cc1cccnc1NC(=O)c1sc2ccccc2c1Cl,33.3%,23.5%
Brc1nc(-c2ccccc2)nc(-c2ccccc2)c1Br,98.9%,99.2%
C=CCNC(=O)c1ccc2c3n(nc2c1)-c1ccccc1CO3,89.8%,90.5%
O=C(Nc1ccc2c(c1)OCCO2)c1ccccc1,53.7%,54.6%
O=S1(=O)CC(c2ccccc2)=NN=C(c2ccccc2)C1,79%,75.8%
O=C(/C=C/NNC(=O)c1ccccc1)c1ccc([N+](=O)[O-])cc1,21.4%,20%
CSc1nnc(NC(=O)c2nc(S(=O)(=O)Cc3ccccc3)ncc2Cl)s1,83.6%,77.9%
O=C(NC1=NCCS1)c1cccs1,-8.57%,-38%
CC(=O)Oc1ccccc1C(=O)C=Cc1cccc([N+](=O)[O-])c1,36.3%,76.7%
CCC(=O)Nc1cccc(-c2ccc(N3CCCCC3)nn2)c1,85.5%,84.5%
COc1ccc2oc(-c3ccccc3)cc(=O)c2c1,76.1%,78%
Cc1nc(N)nc(N)c1CCCc1ccc(Cl)c(Cl)c1,69.6%,74.8%
COc1ccc(N=C2S/C(=C\c3ccc(Cl)c([N+](=O)[O-])c3)C(=O)N2CCN(C)C)cc1,65%,90.2%

Structure (SMILES),activity [1],activity [2]
CC1CCCN(c2ncnc3c2cnn3-c2ccccc2)C1 (stereo unspecified),86.1%,85.1%
Cc1nc2c(-c3ccccc3)cnn2c(N)c1-c1ccccc1,92.6%,90.9%
Cc1ccc(Nc2nc(N)c3ccccc3n2)cc1Cl,75.7%,73.1%
COc1ccc(C(=O)Nc2ccccc2C(N)=O)cc1,56.5%,56.2%
c1cc(-c2cc3cc(N4CCOCC4)ccc3o2)cs1,77.3%,67.4%
O=C(NCc1ccccc1)c1c(Cl)nc(Cl)c(Cl)c1Cl,99.8%,99.9%
Cc1ccc2cc(/C=N/Nc3nc4ccccc4[nH]3)c(Cl)nc2c1,88.2%,83.6%
Cc1ccc2cc(NC(=O)c3ccccc3)ccc2n1,55%,43.6%
CCCC(=O)Nc1ccc(-c2csc(N/N=C\c3ccncc3)n2)cc1,61.5%,65.6%
O=C(c1ccncc1)N1CCN(c2cc(-c3ccccc3)nc3cc(-c4cccc(Cl)c4)nn23)CC1,-0.725%,-15.8%
O=C(CCl)N(c1ccccc1)c1c[nH]c2ccccc12,99.5%,99%
O=[N+]([O-])c1ccc(/C=C/c2ccc3ccccc3n2)cc1,70.2%,68.5%
Cn1cc([N+](=O)[O-])c(C(=O)Nc2nc(-c3ccc(Cl)cc3)cs2)n1,97.3%,98.7%
Cc1ccc(CSc2nnc(-c3cccnc3)o2)cc1,43.5%,45.6%
O=C(CSc1nnc(NC(=O)c2ccccc2)s1)NCc1ccco1,64.5%,73.1%
Fc1cccc2sc(Nc3nnc(-c4ccccc4)o3)nc12,71%,73%
O=C1c2ccccc2NC(c2ccc3c(c2)OCCO3)N1c1ccc2c(c1)OCCO2 (stereo unspecified),44.2%,51.8%
Cc1ccc(C(=O)Nc2ncc(C)s2)s1,80.2%,79%
Cc1cc(C)c2c(N)c(C(=O)Nc3nccs3)sc2n1,89.5%,87.2%
Cc1ccc(C(=O)Nc2nc3c(s2)CCCC3)o1,70.4%,69.2%
c1ccc(-c2ccc(-c3nc(-c4ccccn4)no3)cc2)cc1,94%,93.2%
O=[N+]([O-])c1c(Nc2cccc(O)c2)cc(Cl)c2nonc12,97%,99.5%
